12 compounds from PubChem BioAssay can be followed below.

Assay [1] is described as follows: liver-stage malaria parasite growth inhibition, primary screen, cell-based, HepG2, luciferase luminescence, HepG2 viability (AID 624349).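 Also: 100% = mean of DMSO negative control wells on the same plate.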 Particulars: P. berghei liver stage in HepG2, luciferase luminescence, concentration not given here; parasite load remaining: stronger effect = lower value; viability: measured here: HepG2 viability without parasites.
The nature of assay [2]: stimulators of nuclear beta-catenin in C2C12, primary screen, imaging, WNT3A-conditioned medium, mouse C2C12, NPC library (AID 1117326; in the data active = nuclear beta-catenin stimulation mostly above about 4.2%, no sharp cut-off; inactive = mostly below about 10%). Particulars: stronger effect = higher value.
Assay [3] can be described thus: stimulators of insulin release from INS-1E, primary screen, cell-based, 5 mM glucose, NPC library (AID 1117329;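 active = compound raises insulin release from rat beta cells at 5 mM glucose, no numeric limit stated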). Particulars: rat INS-1E insulin secretion, at 10 µM, stronger effect = higher value.
The nature of assay [4]: growth inhibition of GSK3B-pretreated HCT116 cells – cell-based, CellTiter-Glo, 0.2 to 20 µM (AID 1117336;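 active = compounds lowering colon cancer cell viability after pretreatment blocking the GSK3B kinase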). The conditions noted are these: HCT116 viability after GSK3B inhibitor, at 20 µM, stronger effect = higher value. On the technique in general: In ATP-based viability assays light output follows the ATP content of the culture.
Assay [5] is described as follows: inhibition of endothelial tube formation, primary screen, imaging, VEGF stimulated, CD31 staining, tube area, NPC library (AID 1117340;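 active = compound that reduces growth-factor-driven endothelial tube area in a mixed cell culture, no cutoff stated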). Particulars: VEGF-stimulated ADSC/ECFC co-culture, at 10 µM, stronger effect = higher value.
A short description of assay [6]: glucagon-like peptide 1 release enhancers, primary assay, NCI-H716 cell line, NPC library (AID 1117341;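 active = compound raises GLP1 secretion from the human gut endocrine cells, with no numeric limit stated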). The conditions noted are these: NCI-H716 cells, at 10 µM, stronger effect = higher value.
Assay [7] is described as follows: HCT116 colon cancer cell growth inhibition, primary screen, CellTiter-Glo luminescence, NPC library (AID 1117342;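 active = compounds that lower survival of HCT116 colon cancer cells in the luminescence readout, no numeric limit stated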). The conditions noted are these: at 20 µM (top of the series).
The nature of assay [8]: CellTiter-Glo luminescent readout of SW480 viability loss, NPC library primary (AID 1117343;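 active = compounds that lower viability of the colon cancer cells in the luminescence readout, with no numeric limit stated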). The conditions noted are these: CellTiter-Glo luminescence; at 20 µM (top of the series).
Assay [9] is described as follows: decreased DLD-1 cellular survival, CellTiter-Glo luminescent readout, NPC compound collection, primary HTS (AID 1117346;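 active = compounds that lower survival of DLD-1 colon cancer cells in the luminescence readout, no cutoff given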). The conditions noted are these: DLD-1 viability, CellTiter-Glo luminescence; at 20 µM (top of the series).
Assay [10] has as its target 6-phosphogluconate dehydrogenase, decarboxylating (Homo sapiens) (UniProt P52209). Briefly: 6PGD enzyme inhibitors, primary screen, biochemical, human, recombinant enzyme, NADPH absorbance (AID 1159550;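 active = at least 20% inhibition of 6-phosphogluconate dehydrogenase activity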). Particulars: recombinant 6PGD, NADPH absorbance 341 nm; at 10 µM; stronger effect = higher value.

Values joined by “and” are separate entries in the source; they are usually repeats but may differ in a detail not shown here. Equal entries are not always repeated. Active and inactive are the calls of the source. Rule as the data show it, unless noted: active = parasite load remaining mostly below about 12% (no sharp cut-off); inactive = mostly above about 10%.

6-phosphogluconate dehydrogenase, decarboxylating (Homo sapiens), sequence (P52209 whole entry, looked up): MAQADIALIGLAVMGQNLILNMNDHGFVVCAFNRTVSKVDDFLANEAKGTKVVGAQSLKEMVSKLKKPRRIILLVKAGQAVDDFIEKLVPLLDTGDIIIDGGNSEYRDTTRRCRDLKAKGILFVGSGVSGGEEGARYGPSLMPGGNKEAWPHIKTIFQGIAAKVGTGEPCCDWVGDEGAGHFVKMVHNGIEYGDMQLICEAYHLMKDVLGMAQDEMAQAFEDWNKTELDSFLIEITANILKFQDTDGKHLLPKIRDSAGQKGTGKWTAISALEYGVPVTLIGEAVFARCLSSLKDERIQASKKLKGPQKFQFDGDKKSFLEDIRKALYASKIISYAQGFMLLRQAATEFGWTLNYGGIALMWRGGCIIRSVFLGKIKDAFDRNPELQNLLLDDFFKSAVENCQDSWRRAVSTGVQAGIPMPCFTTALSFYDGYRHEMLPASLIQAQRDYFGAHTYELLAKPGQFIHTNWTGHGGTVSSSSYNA

By viability is commonly meant a read-out of living cells in per cent, often relative to untreated cells. The term inhibition denotes the change of the read-out against control, counted positive when it falls. For the compound `CN1C(C)(C)CCCC1(C)C`, the parasite load remaining in assay [1] was 91.5% (inactive) and 53.1% (inactive). Also, in assay [1], the viability is 99.3% and 92.2%. Besides, the nuclear beta-catenin stimulation is 1.1% (inactive) in [2] (at 10 µM) and 0.5% in [2] (stimulation, at 2 µM). The insulin secretion stimulation in [3] is 0.8% (inactive). In addition, the viability decrease in [4] is 23.2% (inactive). Moreover, the tube area decrease in [5] was 2.5% (inactive). In [6], the GLP1 secretion stimulation was -2.3% (inactive). The inhibition of viability in [7] was -1.5% (inactive). Besides, the figures for the viability decrease (inhibition) in assay [8] and in assay [9] were -25.5% (inactive) and -10.7% (inactive), respectively. Further, the inhibition in assay [10] is 2.01% (inactive).

On to `O=C(CCBr)N1CCN(C(=O)CCBr)CC1`, for which the parasite load remaining in assay [1] was 146% (inactive) and 41.7% (inactive). Also, in [1], the viability is 86.4% and 105%. In addition, the nuclear beta-catenin stimulation in assay [2] (at 10 µM) was 1.4% (inactive); in [2] (stimulation, at 2 µM), 1.7%. Moreover, in assay [3], the insulin secretion stimulation was -2.1% (inactive). Besides, in assay [4], the viability decrease is 56.1% (active). The tube area decrease in assay [5] is 60.5% (active). Further, the GLP1 secretion stimulation in assay [6] was -4.4% (inactive). In [7], the inhibition of viability was -0.5% (inactive). Besides, the viability decrease (inhibition) is 3.9% (inactive) in assay [8] and -14% (inactive) in assay [9]. In assay [10], the inhibition is -1.69% (inactive).

As to `C[C@@](Cc1ccc(O)c(O)c1)(NN)C(=O)O`, in [1], the parasite load remaining is 47.3% (inactive). The viability in [1] came to 129%. The nuclear beta-catenin stimulation in assay [2] (at 10 µM) was -1.9% (inactive); in assay [2] (stimulation, at 2 µM), -0.3%. Moreover, in assay [3], the insulin secretion stimulation was 0.3% (inactive). The viability decrease in [4] was 48.3% (inactive). Besides, the tube area decrease in assay [5] is -3.9% (inactive). Moreover, in [6], the GLP1 secretion stimulation was -1.3% (inactive). The inhibition of viability in assay [7] was 27.4% (inactive). The viability decrease (inhibition) in [8] is 88.8% (active); in assay [9], 11.7% (inactive). Moreover, the inhibition in assay [10] was -4.83% (inactive).

In the case of `CCCc1cc(C(N)=S)ccn1`, the parasite load remaining in [1] was 145% (inactive) and 18.2% (inactive). Moreover, the viability in assay [1] was 83.8% and 63%. Moreover, the nuclear beta-catenin stimulation in assay [2] (at 10 µM) is 0.2% (inactive); in [2] (stimulation, at 2 µM), 2%. Also, in assay [3], the insulin secretion stimulation was -1.7% (inactive). In assay [4], the viability decrease is -13.4% (inactive). Besides, in [5], the tube area decrease is 1% (inactive). The GLP1 secretion stimulation in assay [6] was -0.6% (inactive). Besides, the inhibition of viability in assay [7] is 6.7% (inactive). For the same compound, the viability decrease (inhibition) in assay [8] was 5.3% (inactive); in assay [9] it was -3.5% (inactive). Moreover, in assay [10], the inhibition is 3.48% (inactive).

Consider `Oc1c(Cl)cc(Cl)cc1Sc1cc(Cl)cc(Cl)c1O`, for which, in assay [1], the parasite load remaining was 21.9% (inactive) and 0.17% (inactive). In addition, the viability in [1] was 65.4% and 70%. For the same compound, the nuclear beta-catenin stimulation is 41.4% (active) in assay [2] (at 10 µM) and 1.5% in [2] (stimulation, at 2 µM). The insulin secretion stimulation in [3] was 5.2% (inactive). The viability decrease in assay [4] was 99.2% (active). For the same compound, in [5], the tube area decrease was 103% (active). Besides, the GLP1 secretion stimulation in assay [6] is 23.6% (active). Also, in assay [7], the inhibition of viability is 103% (active). In addition, the figures for the viability decrease (inhibition) in assay [8] and in assay [9] were 113% (active) and 102% (active), respectively. Moreover, the inhibition in assay [10] is -6.91% (inactive).

For the compound `CC(C)(C)CC(C)(C)c1ccc(O)c(Cc2ccc(Cl)cc2Cl)c1`, the parasite load remaining in [1] was 157% (inactive). The viability in [1] worked out at 83.5%. Further, the nuclear beta-catenin stimulation in assay [2] (at 10 µM) is 0.1% (inactive); in [2] (stimulation, at 2 µM) it was 6.3%. Moreover, the insulin secretion stimulation in assay [3] is 4.4% (active). In assay [4], the viability decrease is 99.3% (active). The tube area decrease in assay [5] is 108% (active). In addition, the GLP1 secretion stimulation in [6] is 117% (active). Also, the inhibition of viability in assay [7] was 100% (active). Further, the viability decrease (inhibition) in assay [8] is 120% (active); in assay [9], 102% (active). Moreover, the inhibition in assay [10] was -15.2% (inactive).

With `Nc1ccc(S(=O)(=O)Nc2ccccn2)cc1`, the parasite load remaining in assay [1] was 73.3% (inactive) and 71.4% (inactive) and 46.1% (inactive). Also, the viability in [1] is 93.8% and 68.3% and 99%. Moreover, the nuclear beta-catenin stimulation is -0.3% (inactive) in [2] (at 10 µM) and 1% in assay [2] (stimulation, at 2 µM). Moreover, in assay [3], the insulin secretion stimulation is -2.8% (inactive). Moreover, the viability decrease in assay [4] was -1.3% (inactive). Also, the tube area decrease in assay [5] was 7.9% (inactive). The GLP1 secretion stimulation in assay [6] is -3.8% (inactive). The inhibition of viability in assay [7] is -12% (inactive). The values for the viability decrease (inhibition) in assay [8] and in [9] were 17.6% (inactive) and -7.25% (inactive), respectively. For the same compound, the inhibition in assay [10] was 4.06% (inactive).

Take `CCN1CCCC(OC(=O)C(c2ccccc2)c2ccccc2)C1` (centres undefined): the parasite load remaining in assay [1] was 78.7% (inactive) and 105% (inactive) and 40.1% (inactive). Further, the viability in assay [1] is 75.6% and 65.9% and 85.9%. In addition, the nuclear beta-catenin stimulation in assay [2] (at 10 µM) was 0.6% (inactive); in assay [2] (stimulation, at 2 µM) it was 2.6%. The insulin secretion stimulation in [3] is 133% (active). Besides, in assay [4], the viability decrease is 3.4% (inactive). Besides, in [5], the tube area decrease was 18.5% (inactive). Besides, the GLP1 secretion stimulation in assay [6] is 1.3% (inactive). For the same compound, in [7], the inhibition of viability is 68.8% (active). The viability decrease (inhibition) was 71.6% (active) in assay [8] and 46.5% (inactive) in [9]. For the same compound, in assay [10], the inhibition is -9.18% (inactive).

For `CC(Cc1cccc(C(F)(F)F)c1)NCCOC(=O)c1ccccc1` (centres undefined), in [1], the parasite load remaining was 112% (inactive) and 111% (inactive) and 72.4% (inactive). In assay [1], the viability is 102% and 77% and 73.5%. The nuclear beta-catenin stimulation was 2.3% (inactive) in assay [2] (at 10 µM) and 3.6% in [2] (stimulation, at 2 µM). Also, the insulin secretion stimulation in assay [3] was 3% (inactive). Also, the viability decrease in assay [4] was -38.7% (inactive). Also, in assay [5], the tube area decrease was 0.6% (inactive). Also, the GLP1 secretion stimulation in assay [6] was 2.6% (inactive). The inhibition of viability in assay [7] is 18.1% (inactive). Besides, the viability decrease (inhibition) in assay [8] is 51.4% (active); in [9], 28.7% (inactive). In addition, the inhibition in assay [10] is 16.1% (inactive).

As for `Cc1c(N(C)CS(=O)(=O)O)c(=O)n(-c2ccccc2)n1C`, the parasite load remaining in [1] was 109% (inactive) and 141% (inactive) and 63.8% (inactive). Moreover, the viability in [1] was 100% and 88.3% and 95.6%. For the same compound, the nuclear beta-catenin stimulation in assay [2] (at 10 µM) was -0.4% (inactive); in assay [2] (stimulation, at 2 µM), 0.9%. Besides, the insulin secretion stimulation in assay [3] was -0.6% (inactive). Further, the viability decrease in assay [4] is 1.05% (inactive). Further, the tube area decrease in [5] was -53.1% (inactive). Besides, in assay [6], the GLP1 secretion stimulation is 2.4% (inactive). Further, the inhibition of viability in [7] is 3% (inactive). Besides, the results for the viability decrease (inhibition) in assay [8] and in [9] were 23.9% (inactive) and 3.35% (inactive), respectively. Besides, the inhibition in [10] is 19.3% (inactive).

Turning to `Cc1ccnc(NS(=O)(=O)c2ccc(N)cc2)n1`, the parasite load remaining in [1] was 74% (inactive) and 287% (inactive) and 42.8% (inactive). The viability in assay [1] is 92.3% and 68.7% and 98.8%. Moreover, the nuclear beta-catenin stimulation in assay [2] (at 10 µM) is 3.8% (inactive); in assay [2] (stimulation, at 2 µM), 1.5%. Besides, the insulin secretion stimulation in assay [3] is -0.3% (inactive). Besides, the viability decrease in assay [4] was 9.35% (inactive). Also, the tube area decrease in assay [5] is -12.6% (inactive). Further, in assay [6], the GLP1 secretion stimulation is 2.1% (inactive). The inhibition of viability in assay [7] is 2.4% (inactive). Further, the figures for the viability decrease (inhibition) in assay [8] and in assay [9] were 31.8% (inactive) and 7.5% (inactive), respectively. Also, the inhibition in assay [10] was 2.58% (inactive).

For the compound `COc1cc(N)c(Cl)cc1C(=O)NC1CCN(Cc2ccccc2)CC1`, the parasite load remaining in assay [1] was 50.5% (inactive) and 24.1% (inactive) and 67.3% (inactive). Besides, the viability in [1] was 116% and 86.9% and 74.5%. Moreover, the nuclear beta-catenin stimulation was 3.1% (inactive) in assay [2] (at 10 µM) and 0.9% in assay [2] (stimulation, at 2 µM). Further, in assay [3], the insulin secretion stimulation was 9.3% (inactive). In [4], the viability decrease was -6.7% (inactive). Also, in assay [5], the tube area decrease was 5.3% (inactive). For the same compound, in assay [6], the GLP1 secretion stimulation is -0.7% (inactive). Also, the inhibition of viability in [7] is 38.2% (inactive). Moreover, the viability decrease (inhibition) in assay [8] was 26.2% (inactive); in [9], 6.4% (inactive). For the same compound, in [10], the inhibition is -7.99% (inactive).
